Source: PubChem BioAssay (University of Kansas High Throughput Screening Laboratory)
mHTT-CaM PPI inh: mutant huntingtin-calmodulin interaction inhibitors – biochemical, AlphaScreen, primary screen | 190,000 compounds, 3.6% hits | AID 1671202, 2021 | P42858 | inhibition, % at 15 µM | AlphaScreen His-mHTT/GST-CaM binding, luminescence;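 note: 0% = both proteins with DMSO and 100% = one protein alone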
Pf apPOL inh: Pf-apPOL inhibitors, biochemical, fluorescence. inhibition, % at 10 µM. Recombinant Pf-apPOL, molecular beacon fluorescence, 1.5 h. 210,000 compounds, 0.25% hits. AID 1794808, 2022
Active calls of the source: *; i = inactive; . = no result given; ! = a repeat was not active. The full list was thinned out, with hits kept by preference. Cut-off read from the data, not from the text of the source: active = inhibition above about 50%; inactive = the rest.

SMILES	mHTT-CaM PPI inh	Pf apPOL inh
Cc1ccc(NC(=O)c2cc(S(=O)(=O)NC3CCCC3)ccc2F)cc1Cl	20	-2
CCN(CC)CCNC1CCCc2c1[nH]c1ccc(C)cc21 (configuration not stated)	19	-2
CC(=O)N1CCN(c2nc3c(s2)CC(C(=O)Nc2cccc(C(C)C)c2)CC3)CC1 (configuration not stated)	41	-4
Fc1ccccc1CN1CCc2nc(N3CCN(c4ncccn4)CC3)ncc2C1	100*	-1
Cc1nc(Nc2ccc3c(c2)OCCO3)nc(Nc2ccc3c(c2)OCCO3)c1[N+](=O)[O-]	24	.
N#CC1=C(N)Oc2n[nH]c(-c3cccc([N+](=O)[O-])c3)c2C1c1ccc(O)cc1 (configuration not stated)	14	7
O=C1NN(c2ccccc2)C(=O)/C1=C/c1ccc(-c2ccccc2F)o1	10	-8
C=CCn1c(SCC(=O)Nc2ccc(F)cc2)nnc1-c1cccc(OC)c1	-2	-11
CN(C)CC1CN(C(=O)COc2ccc(F)cc2)CC12CCOCC2 (configuration not stated)	-11	0
O=C1C=CC(=NOC2=C(ON=C3C=CC(=O)C=C3)C(=O)c3ccccc3C2=O)C=C1	34	-14
O=C(NCc1ccsc1)NC(c1ccccc1)c1ccccc1	-10	-4
Cc1ccc(C)c(NCc2ccncc2)c1	2	3
CCSc1nnc(NC(=O)CSc2nnc(CNC(=O)c3ccco3)o2)s1	-9	5
COC(=O)c1ccccc1NC(=O)N1CCC2(CC1)Nc1cc(F)ccc1-n1cccc12	46	2
O=C(Nc1cccc(F)c1)c1cc(S(=O)(=O)NCc2ccco2)ccc1F	-4	-2
Cc1ccc(CN2CCc3ncn(CC(=O)NCc4ccc(F)cc4F)c(=O)c3C2)cc1	2	-15
NC(=O)Cn1nc2c3c(cccc3c1=O)-c1ccccc1-2	1	61*!
COc1ccc(O)c(C2NC(C)(C(=O)O)C3C(=O)N(c4cccc(Cl)c4)C(=O)C23)c1 (configuration not stated)	13	5
Cc1[nH]c2ccccc2c1-c1csc(-c2cccnc2)n1	33	0
CCCC(=O)NC(c1ccc(C(C)C)cc1)c1cc([N+](=O)[O-])c2cccnc2c1O (configuration not stated)	51*	-2
CCc1ccc2c(c1)C1(NN=C(c3ccc(C)cc3)S1)C(=O)N2 (configuration not stated)	100*	2
O=C1C(=Cc2ccc3ccccc3n2)Oc2cc(O)ccc21	2	1
Cc1ccc(C2=NNC(C(O)C(O)C(O)C(C)O)S2)cc1 (configuration not stated)	-2	.
COc1ccc(S(=O)(=O)N(CC(=O)NCc2ccccn2)c2ccc(C)cc2)cc1OC	21	-1
CCOc1ccccc1NC(=O)c1cc(S(=O)(=O)NCc2ccc(C)cc2)ccc1F	3	-21
SMILES	mHTT-CaM PPI inh	Pf apPOL inh
O=C(CSC1=NS(=O)(=O)c2cc(Cl)ccc2N1)N1CCc2ccccc21	-10	-4
CN(C)c1ccc(C2C(C#N)=C(N)N(c3ccc(Br)cc3)C3=C2C(=O)CCC3)cc1 (configuration not stated)	100*	-1
O=C(CCC(=O)N1CC2CCCN2c2ccccc21)NCCN1CCCC1 (configuration not stated)	68*	-5
O=C(c1ccc(Oc2ccccc2)cc1)N1CC(c2nc3ccccc3[nH]2)C1	100*	-28
COc1ccc(C2=C(CN(C)C)C(c3ccccc3)c3ccccc3O2)cc1 (configuration not stated)	71*	0
COc1cc(/C=C(\C#N)c2nc3ccccc3[nH]2)cc2c1OCO2	69*	-4
Cc1ccc(C)c(-c2csc(Nc3ccc(F)cc3)n2)c1	48	1
CCCOc1ccc(C(Nc2ccccn2)c2ccc3cccnc3c2O)cc1 (configuration not stated)	97*	-7
O=C(NCc1ccc(F)cc1)NC1CCN(c2ncnc3c2CCC3)C1 (configuration not stated)	19	4
Cc1ccccc1Cc1c(C)nc2c(C(=O)NC3CCCC3)cnn2c1C	-1	-9
COc1ccccc1NNC(=O)C1CCCCC1	.	4
CC1(C)CC(=O)C2=C(C1)Nc1ccccc1N(C(=O)C(F)(F)F)C2c1cccc(O)c1 (configuration not stated)	4	-8
C=CCOc1nc2c(c(=O)n(C)c(=O)n2C)n1C	100*!	-2
O=C(Nc1ccccc1NC(=O)c1ccccc1)c1ccccc1	-5	-19
COc1ccccc1C(=O)N1CCCC(c2ccnc(Nc3ccccc3C)n2)C1 (configuration not stated)	52*	-5
O=C(c1cc2ccccc2[nH]1)N1CCN(C(=O)c2ccccc2Br)CC1	15	1
Cn1cnnc1SCc1cc(=O)c(OCC(=O)N2CCCCC2)co1	-9	-3
COc1ccc(OC)c(CCC(=O)O)c1	-7	-9
O=[N+]([O-])c1ccccc1CNc1ccc2cn[nH]c2c1	59*	-8
Cc1nc(-c2ccc(C(=O)N3CCCC3)cc2)no1	0	-2
Cc1ccc(C(=O)N2CCC(Cc3nnc(-c4ccccc4)o3)CC2)c(C)c1	22	2
O=C(CCOc1ccccc1)N(CCN1CCOCC1)c1nc2c(Cl)cccc2s1	87*	-8
CC1=NN(c2ccccc2)C(=O)/C1=C/c1ccc[nH]1	81*	-10
O=C1C(=O)N(C(c2ccccc2)c2ccccc2)c2ccccc21	92*	0
CC1CCN(c2ncc3c(n2)CCC(C(=O)NCCCN(C)c2ccccc2)C3)CC1 (configuration not stated)	4	-7
SMILES	mHTT-CaM PPI inh	Pf apPOL inh
COc1ccc(CCC(=O)N2CCCC2c2c(C)noc2C)cc1 (configuration not stated)	-2	17
Cc1nc2c(C(=O)NCCc3ccccc3)cnn2c(C)c1Cc1cccc(Cl)c1	78*	-8
O=C(c1ccc(Cl)cc1)N1N=C(c2ccc([N+](=O)[O-])cc2)CC1(O)C(F)(F)F (configuration not stated)	51*	-1
Cc1ccc(NC(=O)Cc2nnc(-c3ccc4ncccc4c3)o2)cc1Cl	19	3
COc1ccc2oc(C)c(C(C)=O)c2c1	-7	98*
Cc1ccc(NC(=O)c2cc3c(CO)cnc(C)c3oc2=Nc2ccc(Cl)c(Cl)c2)cc1	0	0
O=C(c1ccccc1)c1ccc(/C=C/c2ccccn2)cc1	-14	-2
Cc1cc(/C=C2/C(=O)NC(=O)N(C)C2=O)c(C)n1-c1ccc(F)c(Cl)c1	7	-4
CC1=C(C(=O)Nc2cccc(C(F)(F)F)c2)C(c2ccccn2)C2=C(CC(C)(C)CC2=O)N1 (configuration not stated)	-2	-9
Cc1ccc(C)c(S(=O)(=O)n2nnc3cc(Cl)ccc32)c1	-6	-2
CCOc1cc(/C=C2\C(=O)ON=C2C)cc(Cl)c1OCc1cccc(F)c1	87*	-2
COc1ccc(OCC(=O)N2CCC(n3nc(-c4ccsc4)ccc3=O)CC2)cc1	88*	-2
Cc1ccc(NC(=O)Cc2nc(-c3ccccn3)n[nH]2)c(C)c1	86*	-5
COc1ccc(-c2cc3n(n2)CCCN(C(=O)c2cccc(C#N)c2)C3)cc1	12	-4
O=C(Nc1ccc(Cl)cc1)/C(=C/c1cccc([N+](=O)[O-])c1)NC(=O)c1cccs1	4	-2
CCc1c(C)[nH]n(-c2nn[nH]n2)c1=O	100*	.
